Assay results reported in paper PMC7862700, “An all-to-all approach to the identification of sequence-specific readers for epigenetic DNA modifications on cytosine”.

Legend:
Assay in all cases: DAPPL (digital affinity profiling via proximity ligation, sequencing); 10 mM Tris-HCl pH 7.5, 50 mM NaCl, 1 mM DTT, 4% glycerol, room temperature, 30 min; GST-TFs on glutathione beads, 16-mer random dsDNA library, 0.1% formaldehyde crosslink after washing; high values mean tight binding
FLI1 = biological target: T1, FLI1 (Homo sapiens, UniProt Q01543 1-452); conditions: protein: recombinant; tags: N-terminal GST; dsDNA, one strand shown
T1 sequence: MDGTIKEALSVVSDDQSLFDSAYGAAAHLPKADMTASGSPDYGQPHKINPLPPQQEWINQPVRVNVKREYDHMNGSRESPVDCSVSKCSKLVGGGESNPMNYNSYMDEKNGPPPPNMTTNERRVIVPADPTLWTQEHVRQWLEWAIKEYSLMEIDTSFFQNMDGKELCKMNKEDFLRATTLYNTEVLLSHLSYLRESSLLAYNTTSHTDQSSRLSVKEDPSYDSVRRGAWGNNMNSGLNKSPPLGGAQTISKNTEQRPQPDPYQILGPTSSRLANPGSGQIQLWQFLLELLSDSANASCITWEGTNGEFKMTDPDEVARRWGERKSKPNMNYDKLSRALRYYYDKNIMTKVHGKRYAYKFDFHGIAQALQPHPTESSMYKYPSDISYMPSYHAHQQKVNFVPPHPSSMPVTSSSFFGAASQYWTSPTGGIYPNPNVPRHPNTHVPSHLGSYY
In short: (§1)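 Binding signal is defined as a hexamer's read frequency for one factor over its frequency for the tag-only sample. To obtain reads, GST-fused human transcription factors were expressed in yeast, captured on glutathione beads, barcoded with DNA and pooled with that sample. Pools met 200 nmole of a 16-mer random double-stranded DNA library in Tris/NaCl/DTT/glycerol buffer for 30 min at room temperature before washing, 0.1% formaldehyde crosslinking, proximity ligation (BsaI/T4 ligase, 1 h, 37 °C), PCR and Illumina NextSeq500 sequencing.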

ELK1 = biological target: T2, ELK1 (Homo sapiens, UniProt P19419 1-428); conditions: protein: recombinant; tags: N-terminal GST; dsDNA, one strand shown
T2 sequence: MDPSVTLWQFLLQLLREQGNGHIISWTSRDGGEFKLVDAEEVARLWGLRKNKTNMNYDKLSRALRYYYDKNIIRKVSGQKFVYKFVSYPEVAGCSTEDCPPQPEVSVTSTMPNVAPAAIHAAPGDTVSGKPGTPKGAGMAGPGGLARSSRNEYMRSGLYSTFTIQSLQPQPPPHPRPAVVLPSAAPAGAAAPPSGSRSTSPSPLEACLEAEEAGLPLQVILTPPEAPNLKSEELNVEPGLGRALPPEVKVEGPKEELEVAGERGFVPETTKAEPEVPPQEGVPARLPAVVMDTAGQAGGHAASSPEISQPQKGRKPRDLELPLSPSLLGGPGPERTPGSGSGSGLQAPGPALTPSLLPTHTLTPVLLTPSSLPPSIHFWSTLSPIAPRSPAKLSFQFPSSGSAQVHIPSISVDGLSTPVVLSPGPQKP
In short: as §1

GABPA = biological target: T3, GABPA (Homo sapiens, UniProt Q06546 1-454); conditions: protein: recombinant; tags: N-terminal GST; dsDNA, one strand shown
T3 sequence: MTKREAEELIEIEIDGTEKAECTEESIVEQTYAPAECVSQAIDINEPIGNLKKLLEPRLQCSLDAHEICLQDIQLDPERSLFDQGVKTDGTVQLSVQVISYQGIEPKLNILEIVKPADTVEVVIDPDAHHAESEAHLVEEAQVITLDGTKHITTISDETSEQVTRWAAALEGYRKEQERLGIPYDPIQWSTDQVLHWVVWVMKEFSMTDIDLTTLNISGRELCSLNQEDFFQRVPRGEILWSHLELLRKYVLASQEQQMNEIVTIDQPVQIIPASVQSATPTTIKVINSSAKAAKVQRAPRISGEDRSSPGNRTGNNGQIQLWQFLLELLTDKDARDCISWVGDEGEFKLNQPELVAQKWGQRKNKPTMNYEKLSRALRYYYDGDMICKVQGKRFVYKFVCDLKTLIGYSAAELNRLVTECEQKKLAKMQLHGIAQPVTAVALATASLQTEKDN
In short: as §1

ERG = biological target: T4, ERG (Homo sapiens, UniProt P11308 1-479); conditions: protein: recombinant; tags: N-terminal GST; dsDNA, one strand shown
T4 sequence: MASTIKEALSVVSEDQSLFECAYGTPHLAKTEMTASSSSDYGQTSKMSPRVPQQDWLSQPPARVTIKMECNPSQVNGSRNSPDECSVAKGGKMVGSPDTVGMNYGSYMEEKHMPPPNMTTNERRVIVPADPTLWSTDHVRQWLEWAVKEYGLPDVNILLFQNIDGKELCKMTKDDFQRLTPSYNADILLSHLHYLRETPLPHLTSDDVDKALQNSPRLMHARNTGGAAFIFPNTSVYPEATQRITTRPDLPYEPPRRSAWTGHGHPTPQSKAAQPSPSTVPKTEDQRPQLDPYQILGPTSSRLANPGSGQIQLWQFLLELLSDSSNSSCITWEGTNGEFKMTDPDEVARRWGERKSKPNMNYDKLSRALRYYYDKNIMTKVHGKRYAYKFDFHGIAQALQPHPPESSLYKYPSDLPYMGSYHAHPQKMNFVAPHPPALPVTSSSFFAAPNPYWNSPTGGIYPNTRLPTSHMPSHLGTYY
In short: as §1

ELF1 = ELF1 (Homo sapiens, UniProt P32519 1-619); conditions: protein: recombinant; tags: N-terminal GST; dsDNA, one strand shown
In short: as §1

EHF = biological target: T5, EHF (Homo sapiens, UniProt Q9NZC4 1-300); conditions: protein: recombinant; tags: N-terminal GST; dsDNA, one strand shown
T5 sequence: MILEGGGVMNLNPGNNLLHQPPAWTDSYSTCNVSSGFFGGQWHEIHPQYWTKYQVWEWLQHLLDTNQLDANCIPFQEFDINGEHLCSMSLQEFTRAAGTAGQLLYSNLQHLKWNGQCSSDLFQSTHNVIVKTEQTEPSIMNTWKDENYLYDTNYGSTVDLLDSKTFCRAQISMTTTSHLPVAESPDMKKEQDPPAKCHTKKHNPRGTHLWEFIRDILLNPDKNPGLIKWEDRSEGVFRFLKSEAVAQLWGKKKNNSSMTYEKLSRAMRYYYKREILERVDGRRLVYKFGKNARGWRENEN
In short: as §1

SPI1 = SPI1 (Homo sapiens, UniProt P17947 1-270); conditions: protein: recombinant; tags: N-terminal GST; dsDNA, one strand shown
In short: as §1

SPIB = SPIB (Homo sapiens, UniProt Q01892 1-262); conditions: protein: recombinant; tags: N-terminal GST; dsDNA, one strand shown
In short: as §1

ELK3 = biological target: T6, ELK3 (Homo sapiens, UniProt P41970 1-407); conditions: protein: recombinant; tags: N-terminal GST; dsDNA, one strand shown
T6 sequence: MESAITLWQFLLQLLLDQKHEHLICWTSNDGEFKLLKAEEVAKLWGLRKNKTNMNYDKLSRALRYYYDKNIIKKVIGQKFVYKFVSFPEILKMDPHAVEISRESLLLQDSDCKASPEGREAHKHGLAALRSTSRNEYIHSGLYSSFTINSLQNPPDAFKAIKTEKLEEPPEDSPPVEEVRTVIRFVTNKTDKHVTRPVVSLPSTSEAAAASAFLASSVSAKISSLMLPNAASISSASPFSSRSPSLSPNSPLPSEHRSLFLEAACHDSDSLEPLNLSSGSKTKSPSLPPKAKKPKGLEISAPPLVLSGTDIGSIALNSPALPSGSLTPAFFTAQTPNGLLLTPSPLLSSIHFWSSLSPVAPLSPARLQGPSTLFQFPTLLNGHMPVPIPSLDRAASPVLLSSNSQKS
In short: as §1

FEV = biological target: T7, FEV (Homo sapiens, UniProt Q99581 1-238); conditions: protein: recombinant; tags: N-terminal GST; dsDNA, one strand shown
T7 sequence: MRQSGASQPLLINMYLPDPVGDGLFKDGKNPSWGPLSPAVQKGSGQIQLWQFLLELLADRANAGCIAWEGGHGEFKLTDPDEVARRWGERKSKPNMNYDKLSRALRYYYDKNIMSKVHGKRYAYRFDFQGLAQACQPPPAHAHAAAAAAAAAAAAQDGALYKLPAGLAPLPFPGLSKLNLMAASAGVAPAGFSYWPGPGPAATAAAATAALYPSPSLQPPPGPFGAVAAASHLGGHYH
In short: as §1

ETV5 = ETV5 (Homo sapiens, UniProt P41161 1-510); conditions: protein: recombinant; tags: N-terminal GST; dsDNA, one strand shown
In short: as §1

HSF1 = HSF1 (Homo sapiens, UniProt Q00613 1-529); conditions: protein: recombinant; tags: N-terminal GST; chain copies: 3; dsDNA, one strand shown
In short: as §1

SPIC = biological target: T8, SPIC (Homo sapiens, UniProt Q8N5J4 1-248); conditions: protein: recombinant; tags: N-terminal GST; dsDNA, one strand shown
T8 sequence: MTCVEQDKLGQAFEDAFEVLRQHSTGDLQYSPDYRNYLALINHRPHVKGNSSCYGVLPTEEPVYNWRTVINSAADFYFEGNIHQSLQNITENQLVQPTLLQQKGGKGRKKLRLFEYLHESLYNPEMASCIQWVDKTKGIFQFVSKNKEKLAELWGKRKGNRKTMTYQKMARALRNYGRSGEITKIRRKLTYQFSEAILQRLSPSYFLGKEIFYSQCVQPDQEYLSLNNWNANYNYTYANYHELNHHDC
In short: as §1

ELF4 = ELF4 (Homo sapiens, UniProt Q99607 1-663); conditions: protein: recombinant; tags: N-terminal GST; dsDNA, one strand shown
In short: as §1

ELK4 = biological target: T9, ELK4 (Homo sapiens, UniProt P28324-2 1-405); conditions: protein: recombinant; tags: N-terminal GST; dsDNA, one strand shown
T9 sequence: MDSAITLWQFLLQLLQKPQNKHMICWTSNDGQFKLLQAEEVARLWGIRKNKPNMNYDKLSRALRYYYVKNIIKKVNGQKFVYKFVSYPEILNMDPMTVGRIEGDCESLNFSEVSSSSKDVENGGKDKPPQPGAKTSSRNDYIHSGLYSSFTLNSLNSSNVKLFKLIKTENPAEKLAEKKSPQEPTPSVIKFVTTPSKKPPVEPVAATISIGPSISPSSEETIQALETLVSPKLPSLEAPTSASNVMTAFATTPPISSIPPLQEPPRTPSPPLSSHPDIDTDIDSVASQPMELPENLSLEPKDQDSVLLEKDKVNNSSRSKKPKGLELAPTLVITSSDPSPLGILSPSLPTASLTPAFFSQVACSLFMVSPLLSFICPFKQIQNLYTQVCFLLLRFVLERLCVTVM
In short: as §1

ETV2 = biological target: T10, ETV2 (Homo sapiens, UniProt O00321 1-342); conditions: protein: recombinant; tags: N-terminal GST; dsDNA, one strand shown
T10 sequence: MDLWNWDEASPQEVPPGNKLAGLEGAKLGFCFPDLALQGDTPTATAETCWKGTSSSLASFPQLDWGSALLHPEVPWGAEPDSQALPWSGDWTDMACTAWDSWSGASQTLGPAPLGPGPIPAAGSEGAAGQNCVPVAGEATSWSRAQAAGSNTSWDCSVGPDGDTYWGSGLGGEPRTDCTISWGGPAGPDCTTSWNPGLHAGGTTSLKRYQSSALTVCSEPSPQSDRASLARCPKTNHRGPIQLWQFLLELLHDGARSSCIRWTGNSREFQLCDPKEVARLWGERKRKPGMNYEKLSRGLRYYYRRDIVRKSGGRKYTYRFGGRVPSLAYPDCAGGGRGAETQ
In short: as §1

ELF3 = biological target: T11, ELF3 (Homo sapiens, UniProt P78545 1-371); conditions: protein: recombinant; tags: N-terminal GST; dsDNA, one strand shown
T11 sequence: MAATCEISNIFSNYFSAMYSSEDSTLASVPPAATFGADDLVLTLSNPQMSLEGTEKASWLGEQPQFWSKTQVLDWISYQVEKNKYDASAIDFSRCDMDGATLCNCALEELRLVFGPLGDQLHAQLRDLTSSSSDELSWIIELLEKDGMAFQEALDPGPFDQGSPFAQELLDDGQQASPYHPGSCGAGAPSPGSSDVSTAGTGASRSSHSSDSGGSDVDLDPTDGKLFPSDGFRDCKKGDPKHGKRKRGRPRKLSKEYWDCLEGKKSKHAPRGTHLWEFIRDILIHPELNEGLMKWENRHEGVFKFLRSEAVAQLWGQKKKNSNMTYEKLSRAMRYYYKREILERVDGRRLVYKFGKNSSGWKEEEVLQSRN
In short: as §1

CRX = CRX (Homo sapiens, UniProt O43186 1-299); conditions: protein: recombinant; tags: N-terminal GST; dsDNA, one strand shown
In short: as §1

ETV1 = ETV1 (Homo sapiens, UniProt P50549 1-477); conditions: protein: recombinant; tags: N-terminal GST; dsDNA, one strand shown
In short: as §1

Sequence of ETV1 (P50549 whole entry): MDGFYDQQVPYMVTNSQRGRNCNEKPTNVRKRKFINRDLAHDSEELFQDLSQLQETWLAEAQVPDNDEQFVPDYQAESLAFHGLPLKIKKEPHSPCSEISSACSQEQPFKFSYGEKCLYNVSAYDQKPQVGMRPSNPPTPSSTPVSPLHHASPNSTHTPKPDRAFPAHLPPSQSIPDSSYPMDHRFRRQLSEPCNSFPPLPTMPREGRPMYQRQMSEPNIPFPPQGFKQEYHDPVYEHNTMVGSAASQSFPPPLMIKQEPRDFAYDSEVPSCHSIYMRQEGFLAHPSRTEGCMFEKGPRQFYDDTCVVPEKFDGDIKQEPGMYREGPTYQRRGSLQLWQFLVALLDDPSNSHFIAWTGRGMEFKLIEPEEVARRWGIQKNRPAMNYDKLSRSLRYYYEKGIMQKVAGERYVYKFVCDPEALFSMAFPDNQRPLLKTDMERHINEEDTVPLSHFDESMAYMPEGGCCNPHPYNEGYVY
Sequence of ELF4 (Q99607 whole entry): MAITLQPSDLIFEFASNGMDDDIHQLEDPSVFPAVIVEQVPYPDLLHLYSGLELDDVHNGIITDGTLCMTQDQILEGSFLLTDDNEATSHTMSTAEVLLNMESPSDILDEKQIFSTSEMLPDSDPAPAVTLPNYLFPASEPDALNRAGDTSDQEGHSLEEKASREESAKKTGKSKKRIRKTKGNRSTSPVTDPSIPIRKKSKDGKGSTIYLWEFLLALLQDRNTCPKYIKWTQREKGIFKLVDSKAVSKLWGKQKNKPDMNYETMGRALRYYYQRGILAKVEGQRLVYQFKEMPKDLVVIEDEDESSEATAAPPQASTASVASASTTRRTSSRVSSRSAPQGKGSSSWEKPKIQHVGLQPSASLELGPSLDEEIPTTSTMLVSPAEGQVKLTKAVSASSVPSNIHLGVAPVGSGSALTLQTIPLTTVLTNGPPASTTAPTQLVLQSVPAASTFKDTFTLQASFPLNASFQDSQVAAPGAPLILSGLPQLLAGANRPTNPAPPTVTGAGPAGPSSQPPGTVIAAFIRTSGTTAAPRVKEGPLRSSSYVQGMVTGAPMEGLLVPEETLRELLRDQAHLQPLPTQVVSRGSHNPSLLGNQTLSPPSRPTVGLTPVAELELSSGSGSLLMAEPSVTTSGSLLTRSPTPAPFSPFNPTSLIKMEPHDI
Sequence of HSF1 (Q00613 whole entry): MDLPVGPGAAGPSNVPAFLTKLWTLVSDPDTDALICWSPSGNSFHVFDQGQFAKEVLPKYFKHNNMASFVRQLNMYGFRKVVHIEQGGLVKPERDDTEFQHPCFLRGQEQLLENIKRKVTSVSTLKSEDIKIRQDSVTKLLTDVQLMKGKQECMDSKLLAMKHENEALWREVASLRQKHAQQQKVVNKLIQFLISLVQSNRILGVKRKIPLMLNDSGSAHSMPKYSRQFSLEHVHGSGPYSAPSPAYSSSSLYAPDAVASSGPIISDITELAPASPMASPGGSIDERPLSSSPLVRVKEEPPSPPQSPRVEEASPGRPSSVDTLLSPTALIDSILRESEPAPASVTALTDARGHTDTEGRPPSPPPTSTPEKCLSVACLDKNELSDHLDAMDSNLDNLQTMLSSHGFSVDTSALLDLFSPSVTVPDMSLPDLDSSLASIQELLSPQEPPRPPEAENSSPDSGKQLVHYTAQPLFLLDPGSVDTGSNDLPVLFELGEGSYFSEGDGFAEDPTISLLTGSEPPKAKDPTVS
Sequence of CRX (O43186 whole entry): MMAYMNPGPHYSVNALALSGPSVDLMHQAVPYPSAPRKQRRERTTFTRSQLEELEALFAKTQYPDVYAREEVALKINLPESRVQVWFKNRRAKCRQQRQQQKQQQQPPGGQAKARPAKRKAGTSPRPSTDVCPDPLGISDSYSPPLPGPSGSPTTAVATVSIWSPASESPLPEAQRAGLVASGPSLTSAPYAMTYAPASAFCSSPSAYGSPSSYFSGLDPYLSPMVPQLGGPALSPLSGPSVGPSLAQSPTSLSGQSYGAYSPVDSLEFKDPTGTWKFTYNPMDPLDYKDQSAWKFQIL
Sequence of ELF1 (P32519 whole entry): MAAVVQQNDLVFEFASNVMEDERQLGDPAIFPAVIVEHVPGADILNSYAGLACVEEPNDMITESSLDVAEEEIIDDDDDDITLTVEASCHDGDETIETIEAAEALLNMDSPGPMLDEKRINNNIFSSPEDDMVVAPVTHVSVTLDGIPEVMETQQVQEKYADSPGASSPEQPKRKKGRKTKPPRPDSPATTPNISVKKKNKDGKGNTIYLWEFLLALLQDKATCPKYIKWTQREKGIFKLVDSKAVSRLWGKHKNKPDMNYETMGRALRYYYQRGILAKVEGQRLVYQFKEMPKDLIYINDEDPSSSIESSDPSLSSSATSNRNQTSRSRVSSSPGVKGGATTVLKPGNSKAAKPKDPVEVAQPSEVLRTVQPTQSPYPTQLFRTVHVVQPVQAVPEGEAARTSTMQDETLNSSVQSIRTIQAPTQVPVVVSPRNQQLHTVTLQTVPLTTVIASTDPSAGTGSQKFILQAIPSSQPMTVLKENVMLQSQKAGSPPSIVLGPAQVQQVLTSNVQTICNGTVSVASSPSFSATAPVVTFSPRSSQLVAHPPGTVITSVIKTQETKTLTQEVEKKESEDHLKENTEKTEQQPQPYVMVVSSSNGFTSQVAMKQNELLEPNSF
Sequence of SPIB (Q01892 whole entry): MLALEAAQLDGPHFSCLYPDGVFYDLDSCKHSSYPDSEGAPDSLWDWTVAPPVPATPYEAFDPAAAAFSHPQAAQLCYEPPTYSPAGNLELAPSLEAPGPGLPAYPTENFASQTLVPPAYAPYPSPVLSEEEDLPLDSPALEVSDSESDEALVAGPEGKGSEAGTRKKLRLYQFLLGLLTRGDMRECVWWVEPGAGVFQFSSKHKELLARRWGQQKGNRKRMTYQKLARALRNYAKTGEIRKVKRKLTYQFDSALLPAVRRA
Sequence of ETV5 (P41161 whole entry): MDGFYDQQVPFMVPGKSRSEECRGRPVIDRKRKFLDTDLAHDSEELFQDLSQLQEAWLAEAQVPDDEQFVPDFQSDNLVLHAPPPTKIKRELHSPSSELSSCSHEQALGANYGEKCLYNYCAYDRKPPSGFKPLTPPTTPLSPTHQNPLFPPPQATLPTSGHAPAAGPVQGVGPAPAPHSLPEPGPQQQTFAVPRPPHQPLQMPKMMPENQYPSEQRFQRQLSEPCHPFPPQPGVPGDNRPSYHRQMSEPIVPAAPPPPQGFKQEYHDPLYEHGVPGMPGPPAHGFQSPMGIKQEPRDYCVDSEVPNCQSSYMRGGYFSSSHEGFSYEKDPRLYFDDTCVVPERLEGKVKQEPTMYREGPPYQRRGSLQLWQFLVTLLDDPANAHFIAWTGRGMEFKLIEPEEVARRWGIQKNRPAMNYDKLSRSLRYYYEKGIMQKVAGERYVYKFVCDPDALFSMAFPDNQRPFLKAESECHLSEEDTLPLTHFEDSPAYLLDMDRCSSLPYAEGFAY

TCCAAC was tested, and the binding signal (FLI1) was 1.22 fold enrichment (6-mer frequency, TF over GST control), the binding signal (ELK1) was 1.24 fold enrichment (6-mer frequency, TF over GST control) and the binding signal (GABPA) was 1.22 fold enrichment (6-mer frequency, TF over GST control). For the same sequence, the binding signal (ERG) was 1.16 fold enrichment (6-mer frequency, TF over GST control), the binding signal (ELF1) was 1.25 fold enrichment (6-mer frequency, TF over GST control) and the binding signal (EHF) was 1.23 fold enrichment (6-mer frequency, TF over GST control). For the same sequence, the binding signal (SPI1) was 1.18 fold enrichment (6-mer frequency, TF over GST control), the binding signal (SPIB) was 1.16 fold enrichment (6-mer frequency, TF over GST control) and the binding signal (ELK3) was 1.21 fold enrichment (6-mer frequency, TF over GST control). For the same sequence, the binding signal (FEV) was 1.21 fold enrichment (6-mer frequency, TF over GST control), the binding signal (ETV5) was 1.14 fold enrichment (6-mer frequency, TF over GST control) and the binding signal (HSF1) was 1.11 fold enrichment (6-mer frequency, TF over GST control). For the same sequence, the binding signal (SPIC) was 1.26 fold enrichment (6-mer frequency, TF over GST control), the binding signal (ELF4) was 1.24 fold enrichment (6-mer frequency, TF over GST control) and the binding signal (ELK4) was 1.21 fold enrichment (6-mer frequency, TF over GST control). For the same sequence, the binding signal (ETV2) was 1.22 fold enrichment (6-mer frequency, TF over GST control), the binding signal (ELF3) was 1.23 fold enrichment (6-mer frequency, TF over GST control) and the binding signal (CRX) was 1.05 fold enrichment (6-mer frequency, TF over GST control). The binding signal (ETV1) was 1.2 fold enrichment (6-mer frequency, TF over GST control).
